The panel holds about 83,000 compounds, 20% with a hit somewhere; the sample as a whole holds those more often.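 Results are percent growth after 48 hours of single-concentration exposure. 100 means growth as in untreated cells, lower positive values show inhibition; negative values down to -100 show cell death.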 Values without a mark were called inactive. Active and inactive are the calls of the source. Rule for the calls: active = growth percent below 10; inactive = the rest.
How the values were obtained:
Assay in all cases: NCI-60 one-dose screen, 48 h (100 = growth as untreated, 0 = no growth, -100 = all killed)
Conditions in all cases: 10 µM unless noted
[1] = test system: NCI-H23 lung
[2] = test system: NCI-H226 lung
[3] = test system: NCI-H322M lung
[4] = test system: HOP-62 NSCLC
[5] = test system: HOP-92 NSCLC
[6] = test system: NCI-H522 lung
[7] = test system: A549/ATCC NSCLC
[8] = test system: 786-0 renal
[9] = test system: COLO 205 colon
[10] = test system: DU-145 prostate
[11] = test system: K-562 leukemia
[12] = test system: MALME-3M melanoma
[13] = test system: MDA-MB-231 breast
[14] = test system: RXF 393 renal
[15] = test system: SF-268 CNS
[16] = test system: SF-295 CNS
[17] = test system: SF-539 CNS
[18] = test system: UACC-257 melanoma
[19] = test system: M14 melanoma
[20] = test system: NCI-H460 lung

Structure (SMILES)	growth [1]	growth [2] [%]	growth [3]	growth [4]	growth [5]	growth [6]	growth [7]	growth [8]	growth [9]	growth [10]	growth [11]	growth [12]	growth [13]	growth [14] [%]	growth [15]	growth [16]	growth [17]	growth [18]	growth [19]	growth [20]
COc1ccc2c(c1)c(-c1nc(-c3c[nH]c4ncccc34)cs1)cn2CCN	68%	70.6	57.7%	58.3%	29%	65.6%	48.2%	72.1%	32.2%	59.7%	41.5%	81.6%	53.7%	59.9	80.1%	95.3%	68.8%	98.2%	67.5%	
CCCCC(=O)OC1CCCCC1C (centres undefined)	97.3%	79.1	111%	98.9%		83%		92.4%	100%	105%	98.8%	94.6%	106%	93.4	98.7%	97%	103%	78.5%		104%
O=C(O[C@@H]1Cc2c(O)cc(O)cc2O[C@@H]1c1cc(O)c(O)c(O)c1)c1cc(O)c2c(c1)OCO2	92.6%	93	107%	98.5%	95.1%	83.3%	82.5%	94.4%	104%	99.7%	91%	108%	101%	111	97%	103%	108%	83%	91.9%	
COc1cccc(-c2nn(-c3ccccc3)cc2-c2ccnc(NCCCNS(=O)(=O)c3ccccc3)c2)c1	44.3%	35.1	59.3%	64.3%	18.9%	31.1%	35.8%	43.2%	17.1%	52%	9.59% (active)	68.7%	20.6%	36.4	47.1%	16.8%	57.5%		29.9%	
COc1cc(-c2cc(-c3nc4cc(Cl)c(Cl)cc4[nH]3)[nH]n2)cc(OC)c1OC	75.3%		92.3%	80.6%	61.2%	45.8%	69.5%	87.4%	46.8%	92.5%	17.5%	46.4%	74%	70.6	96.5%		77.8%	88%	62.3%	69.7%
C=C(C)[C@@H]1CC[C@]2(C)CC[C@]3(C)[C@H](CC[C@@H]4[C@@]5(C)CCCNC(C)(C)[C@@H]5CC[C@]43C)[C@@H]12	94.1%		99.5%	101%	76.6%	106%	51.3%	102%	8.77% (active)	75.6%	4.15% (active)	88.9%	96.7%	88.4	104%	106%	98.2%	107%	79.6%	48.4%
CC/C(=N/NC(N)=O)c1ccccc1	98.6%		102%	107%	103%	99.5%	96.4%	98.5%	119%	108%	101%	105%	102%	108	107%	89.8%	95.1%		106%	108%
COc1cccc2c1C(=O)c1c(O)c3c(c(O)c1C2=O)C[C@@](O)(C(=O)CO)C[C@@H]3OC1C[C@H](N)[C@H](O)[C@H](C)O1 (some centres undefined)	-33.5% (active)		-2.94% (active)	-29.2% (active)	-26.2% (active)	-61.1% (active)	8.81% (active)	6.46% (active)	-81.6% (active)	3.11% (active)	-2.21% (active)	-57.6% (active)	-9.32% (active)		-31.7% (active)	-22.4% (active)	-29.8% (active)	-35% (active)	-71.6% (active)	0.418% (active)
Cc1nn(-c2ccc(Br)cc2)c2nc3[nH]c(=O)[nH]c(=O)c3nc12	99%		119%	120%	110%	98.1%		100%	115%	114%	101%	108%	110%	114	110%	98.6%	99.7%	99%	112%	108%
